Test results from the supplement of paper PMC6555819.

Columns and labels:
Assay in all cases: PBM binding z-score (relative to random genomic background probes); higher = stronger binding; sequences stand for … in GC…GCGATTGACAGCGTAGAATGAAGG
[1] = system: FXR:RXRa (NR concentration 270 nM, RXRa partner concentration 90 nM)
In short: (§1)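 For binding z-scores, the reference was random background probes on custom Agilent 4×180K protein-binding microarrays. These arrays were incubated 1 h with ligand-free nuclear receptor dimers in PBS pH 7.4, 2% milk, 0.02% Triton X-100, 1 mM DTT, 0.2 mg/mL BSA and 0.4 mg/ml salmon testes DNA. Fluorescence was scanned after antibody detection of each partner (one per run) and regression-normalized.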

[2] = system: LXRa:RXRa (NR concentration 270 nM, RXRa partner concentration 90 nM)
In short: as §1

[3] = system: LXRa homodimer (NR concentration 270 nM)
In short: as §1

[4] = system: LXRb:RXRa (NR concentration 270 nM, RXRa partner concentration 90 nM)
In short: as §1

[5] = system: LXRb homodimer (NR concentration 270 nM)
In short: as §1

[6] = system: PPARa:RXRa (NR concentration 270 nM, RXRa partner concentration 90 nM)
In short: as §1

[7] = system: PPARg:RXRa (NR concentration 180 nM, RXRa partner concentration 90 nM)
In short: as §1

[8] = system: PPARg:RXRa 270nM:90nM, anti-RXR (NR concentration 270 nM, RXRa partner concentration 90 nM)
In short: as §1

[9] = system: PPARg:RXRa 30nM:10nM, anti-RXR (NR concentration 30 nM, RXRa partner concentration 10 nM)
In short: as §1

[10] = system: PPARg:RXRa 90nM:30nM, anti-RXR (NR concentration 90 nM, RXRa partner concentration 30 nM)
In short: as §1

[11] = system: PPARg:RXRa DBDmut IVT, anti-RXR (DBD mutation: RXRa K156A/R161A, NR concentration 270 nM, RXRa partner concentration 90 nM)
In short: as §1

[12] = system: PPARg:RXRa IVT, anti-PPARg (NR concentration 270 nM, RXRa partner concentration 90 nM)
In short: as §1

[13] = system: PPARg DBDmut:RXRa IVT, anti-PPARg (DBD mutation: PPARg1 K132A/R137A, NR concentration 270 nM, RXRa partner concentration 90 nM)
In short: as §1

[14] = system: PPARg DBDmut IVT, anti-PPARg (DBD mutation: PPARg1 K132A/R137A, NR concentration 270 nM)
In short: as §1

[15] = system: PPARg homodimer (NR concentration 180 nM)
In short: as §1

[16] = system: PXR:RXRa (NR concentration 270 nM, RXRa partner concentration 90 nM)
In short: as §1

[17] = system: PXR homodimer (NR concentration 270 nM)
In short: as §1

[18] = system: RARa:RXR (NR concentration 270 nM, RXRa partner concentration 90 nM)
In short: as §1

[19] = system: RARa homodimer (NR concentration 270 nM)
In short: as §1

[20] = system: RARb:RXRa (NR concentration 270 nM, RXRa partner concentration 90 nM)
In short: as §1

| Sequence | PBM binding z-score [1] | PBM binding z-score [2] | PBM binding z-score [3] | PBM binding z-score [4] | PBM binding z-score [5] | PBM binding z-score [6] | PBM binding z-score [7] | PBM binding z-score [8] | PBM binding z-score [9] | PBM binding z-score [10] | PBM binding z-score [11] | PBM binding z-score [12] | PBM binding z-score [13] | PBM binding z-score [14] | PBM binding z-score [15] | PBM binding z-score [16] | PBM binding z-score [17] | PBM binding z-score [18] | PBM binding z-score [19] | PBM binding z-score [20] |
| --- | --- | --- | --- | --- | --- | --- | --- | --- | --- | --- | --- | --- | --- | --- | --- | --- | --- | --- | --- | --- |
| AGAGTGAGGTTAAGATCAGGGAAACAGAATACAT | 2.54 | 2.17 | 0.665 | 2.44 | 1.09 | 3.15 | 1.43 | 2.13 | 0.952 | 1.36 | 0.514 | 1.39 | 0.929 | 0.933 | 1.63 | 1.62 | 1.51 | 2.02 | 1.55 | 2.38 |
| CAAACTAGGTCAAAGATCAAAGTCGAGCCAACCA | 4.71 | 3.87 | 0.503 | 3.15 | 0.553 | 6.47 | 11.6 | 9.58 | 9.42 | 10.6 | 8.07 | 8.58 | 1.49 | 0.885 | 1.76 | 2.81 | 0.46 | 4.42 | 0.53 | 3.99 |
| CTCGAAAGGTCGGTTGAGGTGAGTGTACGGATAA | 2.54 | 2.08 | -0.0781 | 1.51 | -0.0633 | 2.67 | 0.33 | 1.27 | 0.405 | 0.48 | 0.169 | 1.3 | 0.72 | -0.675 | 1.07 | 3.54 | 0.527 | 3.02 | 0.735 | 3.07 |
| AGTCAAAGTTCAGGACGAGGTAACGTACAGCACG | 4.02 | 3.94 | 1.42 | 1.7 | 0.128 | 3.3 | 4.64 | 4.76 | 2.19 | 3.73 | -0.265 | 2.01 | 0.413 | 0.297 | 1.59 | 2.95 | 0.808 | 3.01 | 0.256 | 4.18 |
| GTACCAAGGTGAATAGGACGTTGATGAGTAGGCG | 0.0663 | -0.214 | 0.103 | -0.344 | -0.664 | 0.537 | 1.07 | 0.126 | 0.338 | 0.55 | 1.26 | 1.93 | 0.467 | 0.284 | 0.583 | -0.246 | -0.00267 | -0.0237 | 0.381 | 1.14 |
| TCATATAGGTAAATGCTAGGTGAAATTCCGATCT | 0.456 | 0.522 | -0.0474 | 0.729 | 0.187 | 1.17 | 0.929 | 2.31 | 3.86 | 3.3 | 3.98 | 2.41 | 0.621 | 1.13 | 1.04 | 0.404 | 0.241 | 0.848 | 1.28 | 0.363 |
| TCTATTAGTTGGTTAGGGCAACCGAAACAGCGGA | 0.675 | 0.576 | 0.522 | 0.534 | 1.35 | 0.448 | -0.169 | 1.55 | 3.59 | 2.57 | 1.47 | 0.862 | 1.18 | 0.941 | 0.798 | 0.158 | 0.345 | 0.342 | 1.17 | 0.848 |
| TCTTGTAGTTCAACAGGAGGTTAAGAAAGATCGA | 1.51 | 2.8 | 1 | 1.78 | 0.269 | 2.44 | 0.0566 | 1.66 | 2.29 | 1.89 | 1.24 | 0.804 | 0.436 | -0.0772 | 1.16 | 3 | 0.574 | 2.75 | 0.938 | 2.56 |
| TCTATTACTTGAAGGGCAACCGACGAGTCCGTTT | 0.851 | 1.02 | 0.425 | 1.19 | 0.925 | 1.48 | 0.388 | 2.11 | 3.96 | 3.26 | 2.52 | 0.782 | 1.07 | 1.12 | 0.761 | 1.01 | 0.901 | 1.02 | 1.4 | 1.59 |
| TCTGCTAGGTTAACGATGGTCAGCTAATCTGCTA | -1.53 | 0.817 | -0.894 | -0.156 | -0.756 | 0.393 | -0.117 | 0.909 | 1.45 | 1.06 | 2.11 | 1.89 | -0.412 | -0.772 | -1.29 | -0.232 | -0.501 | 0.0866 | -0.99 | 1.15 |
| TCTCGGAGGACACTAAGGTCAGAGCTTTCCAGAG | 1.87 | 1.63 | 0.625 | 1.5 | -0.615 | 2.32 | 0.459 | 1.84 | 2.1 | 1.81 | 1.61 | 1.22 | -0.543 | -1.32 | 1.72 | 3.24 | 6.61 | 2.71 | -0.0898 | 3.32 |
| AACTCTAGGTAAAGATAGTTCAGTGAATGCAAAT | 0.28 | 3.96 | 0.498 | 0.633 | -0.176 | 0.465 | 0.601 | 0.353 | 0.0247 | 0.245 | 2.43 | 1.47 | 1.03 | 0.24 | 0.547 | 0.755 | 0.513 | 0.462 | 0.929 | 0.576 |
| CGTCCAAGGTCACTGCTAGGTCAGTGAAAGCATT | 6.69 | 5.11 | 1.49 | 4.28 | 0.283 | 5.14 | 4.7 | 5.1 | 1.92 | 3.94 | 3.59 | 4.59 | -0.128 | 0.266 | 3.91 | 4.72 | 1.09 | 5.65 | 0.316 | 5.42 |
| TCATATAGGTAATACAGGAGAAAGTCGGCATCTA | 0.853 | 1.01 | 0.161 | 0.676 | 0.172 | 1.07 | 1.23 | 2.37 | 3.96 | 2.81 | 4.09 | 2.1 | 1.79 | 0.92 | 0.788 | 0.627 | 0.0379 | 0.706 | 1.13 | 0.369 |
